About 83,000 compounds went through this panel and 20% of them were active in at least one assay; those are over-represented in the sample as a whole.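 Interpretation: 100, growth as untreated; towards 0, rising growth inhibition; 0, no net growth; 0 to -100, cell death. Compounds scoring below 10 were considered active.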 A number with no mark means an inactive call. Activity calls are given as the source filed them.
Legend:
Experiment in all cases: NCI-60 one-dose screen, 48 h (100 = growth as untreated, 0 = no growth, -100 = all killed)
Conditions in all cases: 10 µM unless noted
[1] = system: DU-145 prostate
[2] = system: K-562 leukemia
[3] = system: MALME-3M melanoma
[4] = system: MDA-MB-231 breast
[5] = system: RXF 393 renal
[6] = system: SF-268 CNS
[7] = system: SF-295 CNS
[8] = system: SF-539 CNS
[9] = system: UACC-257 melanoma
[10] = system: M14 melanoma
[11] = system: HCT-15 colon
[12] = system: HT29 colon
[13] = system: SNB-19 CNS
[14] = system: U251 CNS
[15] = system: PC-3 prostate
[16] = system: SK-MEL-5 melanoma
[17] = system: UACC-62 melanoma
[18] = system: LOX IMVI melanoma
[19] = system: SK-MEL-28 melanoma

Row | SMILES | growth [1] | growth [2] | growth [3] | growth [4] | growth [5] | growth [6] | growth [7] | growth [8] | growth [9] | growth [10] | growth [11] | growth [12] | growth [13] | growth [14] | growth [15] | growth [16] | growth [17] | growth [18] | growth [19]
1 | COc1cccc(-c2nc3sccn3c2-c2ccnc(NCCCNS(=O)(=O)c3ccc(C(F)(F)F)cc3)c2)c1 | 65.4% | 28.1% | 86.4% | 62.1% | 65.6% | 45.9% | 44.3% | 55.1% | 61.7% | 47.7% | 38.7% | 47.2% | 69.4% | 55.1% | 29.1% | 5.99% (active) | 43% | 55.3% | 72.4%
2 | CCC(=O)Oc1ccc(/C(=C(/C)Cc2cccc(OC)c2)c2ccc(OCCN(C)C)cc2)cc1 | 93.3% | -26.5% (active) | 100% | 88.2% | 88.6% | 86.3% | 99.2% | 90.3% | 118% | 31.8% | 48.2% | 43.7% | 92.6% | 71.3% | 85.5% | 92.9% | 103% | 73.4% | 110%
3 | Cc1ccc(S(=O)(=O)n2cc(C(=O)C(=O)Nc3ccncc3)c3ccccc32)cc1 | 22.4% | 23.8% | 48.4% | 42.9% | 9.66% (active) | 44.6% | 16.4% | 15% | 63.3% | 18.1% | 24.9% | 6.07% (active) | 45.7% | 33.7% | 55.1% | 11.2% | 32.4% | 45.2% | 52%
4 | CCO/C=N/C1=C(C#N)C(c2ccc(Cl)cc2)c2c(c3ccc(C)cc3[nH]c2=O)O1 (centres undefined) | 103% | 88.1% | 81.8% | 59.6% | 73.9% | 90.7% | 89.6% | 75.9% | 97.2% | 87.1% | 91.1% | 80.5% | 84.7% | 90.3% | 83.5% | 87.1% | 67.6% | 86.8% | 101%
5 | COc1cc(NC(N)=NCCC(C)(C)c2ccc(C(F)(F)F)cc2)ncc1C#N | 39.6% | -18.1% (active) | -77.9% (active) | 26% | 33.4% | 44.1% | 25.9% | 61.1% | -0.602% (active) | -73.7% (active) | 14.6% | -37% (active) | 48.4% | -37.4% (active) | 25.4% | -80.2% (active) | 10.4% | 18.3% | -55.6% (active)
6 | CN(C[C@H]1Cc2c(cccc2N2CCN(c3ncccn3)CC2)CN1)[C@H]1CCCc2cccnc21 | 55% | 8.04% (active) | 82.7% | 52.9% | 57.6% | 60% | 44.4% | 55.5% | 55.1% | 53.7% | 31.6% | 21.2% | 41% | 24.1% | 34.2% | 26.9% | 53.7% | 36.4% | 65.2%
7 | COc1ccc2[nH]c(=O)c(/C=N/Nc3nc(-c4ccccc4)cs3)c(O)c2c1 | 63.7% | 71.3% | 84.5% | 57.5% | 97.1% | 56.4% | 69.3% | 84.1% | 98.8% | 75.2% | 20.5% | 70.2% | 75.4% | 44.3% | 58.9% | 65.2% | 62.7% | 60% | 76%
8 | CC(C)CSc1nc(NN)c(C#N)c(-c2ccc(F)cc2)n1 | 66.5% | 58.8% | 95.5% | 86.8% | 79.3% | 62.6% | 44.7% | 65.9% | 105% | 78.9% | 46.9% | 103% | 60.8% | 60.2% | 56.7% | 50.3% | 56% | 54.4% | 85%
9 | COc1cccc(-c2nc3sccn3c2-c2ccnc(NCCCNS(=O)(=O)c3ccc(F)cc3)c2)c1 | 34% | 17.8% | 39.6% | 57.4% | 63.2% | 41.2% | 18.6% | 67.2% | 35.6% | 25.7% | 19.4% | 44.4% | 62.3% | 55.5% | 9.93% (active) | -39.3% (active) | -38.3% (active) | 23.1% | 52.1%
10 | COc1ccc(C(=O)c2cc(OC)c(OC)c(OC)c2OC)cc1O | 35.6% | 27.6% | 23% | 56% | 40% | 38.9% | 33.3% | 23.8% | 79.9% | 10.9% | 30.2% | 55.6% | 40.6% | 33.4% | 68.4% | 2.02% (active) | 40.3% | 38.7% | 45.6%
11 | CCCC(=O)Oc1ccc(/C(=C(\C)c2ccccc2)c2ccc(OCCN(CC)CC)cc2)cc1 | 102% | 16% | 70.3% | 92.6% | 61.1% | 77.2% | 91.4% | 60.4% | 67.6% | 40.7% | 49.7% | 5.74% (active) | 85.7% | 65.1% | 60.7% | 64.1% | 80.4% | 79.8% | 68.3%
12 | Cn1c(=O)cc(NC(=O)CN2CCN(c3cc4c(cc3F)c(=O)c(C(=O)O)cn4C3CC3)CC2)[nH]c1=O | 103% | 100% | 104% | 98.5% | 102% | 92.7% | 101% | 102% | 100% | 96.5% | 99% | 103% | 98.4% | 101% | 95.2% | 101% | 96.3% | 99.5% | 107%
13 | CCOC(=O)c1cc(C(=O)c2cc(OC)c(OC)c(OC)c2)n2c1ccc1ccccc12 | 22.1% | 12.3% | 19.9% | 49.8% | -9.46% (active) | 49.6% | 22.4% | -13.4% (active) | 63.6% | 10.7% | 25.7% | 9.65% (active) | 35.1% | 49% | 21.9% | 9.89% (active) | 32.1% | 40.4% | 55.9%
14 | COc1ccc(S(=O)(=O)Nc2cc(/C=C\c3cc(OC)c(OC)c(OC)c3)cc(OC)c2OC)cc1 | -0.291% (active) | 7.33% (active) | 81.5% | 21% | 40.9% | 14% | 19.4% | 0.203% (active) | 51.3% | 15.9% | 15% | 2.32% (active) | 57.7% | 5.4% (active) | 6.4% (active) | -6.88% (active) | 46% | 21.5% | 67.8%
15 | C=C1CCC2C(C)(CO)C(O)CCC2(C)C1C/C=C1/C(=O)OCC1O/C=C/c1ccccc1 (centres undefined) | 82.8% | 22.9% | 105% | 95.6% | 81.2% | 96.7% | 92.7% | 96.9% | 83.6% | 86.1% | 57.8% | 56.6% | 95.3% | 83.8% | 58.6% | 82.1% | 65.2% | 36.8% | 93.3%
16 | CC(C)(C)n1cc(-c2ccnc(NCCCNS(=O)(=O)c3cccc(F)c3)c2)c(-c2cccc(O)c2)n1 | 66% | 2.9% (active) | 50.3% | 37.3% | 46.5% | 54% | 31.6% | 39.3% | 52.9% | 34.9% | -7.15% (active) | 12.6% | 75.7% | 49.9% | 32.9% | 26.1% | 64.5% | -71.1% (active) | 47.2%
